Assay outcomes (PubChem BioAssay)
The list is not random: actives were taken first. Their share in the collection is about 3.1%.
PI4K2A inh: blocks human PI4K2A kinase activity; Q9BTU6; purified PI4K2A, ADP-Glo luminescence, 1 h; hits give low values; activity change, negative = inhibition, % at 76.9 µM; actives 0.13% (n = 420,000); in the data active = activity change below about -50%; inconclusive = mostly about -30% to -49%;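 also: -100% = wells without enzyme as full effect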
Target sequence (Q9BTU6 whole entry, looked up): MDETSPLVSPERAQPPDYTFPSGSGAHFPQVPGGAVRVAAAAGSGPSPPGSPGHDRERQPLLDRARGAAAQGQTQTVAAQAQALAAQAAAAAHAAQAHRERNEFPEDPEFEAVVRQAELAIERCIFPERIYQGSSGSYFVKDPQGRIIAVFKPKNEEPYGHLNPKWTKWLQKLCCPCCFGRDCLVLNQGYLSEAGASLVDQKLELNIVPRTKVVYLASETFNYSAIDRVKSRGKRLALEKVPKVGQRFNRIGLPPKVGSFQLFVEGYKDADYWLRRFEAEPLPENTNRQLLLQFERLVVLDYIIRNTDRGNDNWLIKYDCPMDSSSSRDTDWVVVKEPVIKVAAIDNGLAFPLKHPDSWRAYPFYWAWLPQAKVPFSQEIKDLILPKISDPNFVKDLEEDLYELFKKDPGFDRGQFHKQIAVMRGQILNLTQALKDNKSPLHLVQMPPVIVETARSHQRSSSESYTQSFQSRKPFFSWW
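ADP-Glo luminescence measured ADP generated by PI4K2A enzyme (4 ug/mL before mixing) with 1.2 mM PI substrate (pre-mix) and 300 microM ATP (pre-mix). Tris pH7.5 buffer with MgCl2, Triton X-100; 1 h reaction at ambient temperature.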
GLS inhibitor: inhibitors of human glutaminase (GLS) | O94925 | GLS enzymatic activity, qHTS titration | Potency, µM (doses to about 45.5 µM), inactives show at the top dose activity change, negative = inhibition, actives largely listed as inhibitors | actives 0.21% (n = 410,000) | AID 624170; also: potency is read from the fitted curve at half-maximal effect
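Enzyme dispensed in phosphate buffer (45 mM, pH 8.2, 0.02% Tween-20), compounds pinned in, then 1 mM L-glutamine solution and the glutamate oxidase–HRP–Amplex Red mix added; fluorescence read immediately and again after 30 min at room temperature.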
GCN5L2 inh: blocks human GCN5L2 histone acetyltransferase; Q92830; GCN5L2 HAT assay, ThioGlo1 CoA-SH fluorescence; Potency, µM (doses to about 58.9 µM), for the others: at the highest dose activity change, negative = inhibition, actives largely listed as inhibitors; actives 0.21% (n = 390,000); AID 504327; also: potency is read from the fitted curve at half-maximal effect
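Fluorescence readout, Ex340nm/Em540nm: ThioGlo1 (50uM final) reacts with free CoA thiol released as 20nM GCN5L2 acetylates H3(1-25) peptide (75uM) using acetyl-CoA (70uM). Compound and enzyme sat 15 min beforehand; 20 min room-temperature reaction.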
VDR inh: blocks the human vitamin D receptor. actives 0.93% (n = 400,000). Potency, µM, for inactives: max response, negative = inhibition, most hits filed as inhibitors. P11473. VDR-SRC2-3 peptide fluorescence polarization, 2 h; also: potency is read from the fitted curve at half-maximal effect
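Reagent solutions, kept cold and dark, are dispensed first; compounds are then pinned in at 23 nl, plates briefly spun, and incubated 2 h at ambient temperature. Inhibition of VDR–SRC2-3 peptide binding is read by fluorescence polarization.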
PLK1 PBD block: PLK1 (human) polo-box domain binding inhibition. actives 2.8% (n = 360,000). AID 720504. Plk1 PBD binding of FITC phosphopeptide, fluorescence polarization. Potency, µM, without a hit: max response, negative = inhibition, most hits filed as inhibitors. P53350; also: potency is read from the fitted curve at half-maximal effect; series mostly up to about 57 µM; nearly all actives have a fitted effect of over 65% in size
Numbers without * were called inactive; ? = inconclusive; nt = no result given. Unless noted, calls follow the shape of the dose curve; as a rule, active = well fitted curve in the direction sought with a large enough effect; inconclusive = small, poorly fitted or top-dose-only effect, or another doubt; inactive = no such curve, though single readings can be large; an effect the other way counts as inactive or inconclusive. Unless noted, % is scaled to controls: 0 for no effect and ±100 for the full control effect.

SMILES	PI4K2A inh	GLS inhibitor	GCN5L2 inh	VDR inh	PLK1 PBD block
Cc1ccc(C)c(S(=O)(=O)c2nnn3c2nc(Nc2ccc(F)c(Cl)c2)c2sccc23)c1	1	-9%	-23%	6%	nt
O=C(CC1CCCC1)N1CC[C@H]2[C@H](CCCN2Cc2ccc(F)cc2)C1	6	nt	nt	nt	nt
COc1cc(/C=C2/C(=O)N(c3ccc([N+](=O)[O-])cc3)N=C2N2CCOCC2)ccc1O	-12	?	-15%	?	11µM*
CCCCN(CC)C(=O)c1oc2ccc(S(=O)(=O)N3CCCC3)cc2c1C	6	21%	-9%	?	30µM*
COC(=O)C1=C(C)OC(N)=C(C#N)C1c1ccccc1 (stereo unspecified)	-7	5%	-3%	1%	-11%
COc1cc2c(cc1OC)C1=NC(=O)CN1C(SCc1ccccc1)=N2	-2	10%	?	-8%	27µM*
C=CC1=C(C(=O)O)N2C(=O)[C@@H](NC(=O)C(N=O)c3csc(N)n3)[C@H]2SC1 (stereo partly specified)	nt	?	-12%	45µM*	nt
O=C(OCc1cn(Cc2ccccc2C(F)(F)F)nn1)N1CCOCC1	5	nt	nt	nt	nt
O=C(CCS(=O)(=O)c1nc(-c2ccc3c(c2)OCO3)cc(C(F)(F)F)n1)Nc1ccccc1F	11	-5%	-8%	40µM*	nt
CCCCC1=CC2=C(c3ccco3)C(=O)C(C)(OC(=O)c3ccc(OC)cc3)C(=O)C2=CO1 (stereo unspecified)	nt	nt	nt	2%	nt
O=C1c2ccccc2C(=O)C12OC2c1ccc(Cl)cc1Cl (stereo unspecified)	-25	-3%	2%	89µM*	-27%
O=C(CCN1C(=O)/C(=C\C=C\c2ccccc2)SC1=S)Nc1cccc(C(=O)O)c1	-20	1%	-25%	-3%	27µM*
Cc1cccc2cc(CN(Cc3ccc(F)cc3)C(=O)N3CCOCC3)c3nnnn3c12	-4	7%	-5%	-13%	24µM*
CC(=O)CSc1nc2ccccc2s1	-1	-8%	25%	10%	27µM*
COCc1cc(S(=O)c2ccc(Cl)cc2)nc(C)n1 (stereo unspecified)	-2	0%	1%	50µM*	5.3µM*
Cc1ccc(-c2csc3nnc(SCC(=O)NCc4ccc5c(c4)OCO5)n23)cc1	5	-9%	-21%	14%	-7%
C(#CC1=CCCCC1)CNCc1ccccc1	-10	nt	nt	nt	nt
O=[N+]([O-])c1ccccc1CN1CCN(Cc2ccccn2)CC1	7	0%	-11%	10%	17µM*
CC1=CC2=NC(=O)/C(=C\c3cccn3CCOc3ccccc3C)C(=N)N2O1	0	12%	-15%	-10%	27µM*
O=C(NCC1COc2ccccc2O1)c1ccc(NC(=O)c2cccc(F)c2F)cc1 (stereo unspecified)	1	nt	nt	nt	nt
CC1CC(C(F)(F)C(F)(F)F)n2nc(C(=O)O)cc2N1 (stereo unspecified)	3	16µM*	2%	1%	-6%
Cc1nn(C)c(Oc2cccc(Cl)c2)c1C#N	-1	?	0%	?	8.4µM*
Cc1ccc(NS(=O)(=O)c2ccc3c(c2)[C@H]2C=CC[C@H]2[C@@H](c2ccc(F)cc2)N3)cc1C	-3	1%	-2%	-16%	nt
c1ccc2c(c1)N1CCCN=C1N2CCN1CCCCC1	1	1%	-5%	-12%	27µM*
COC(=O)c1sc(=S)n(-c2ccccc2OC)c1N	-1	10%	-5%	0%	-2%
SMILES	PI4K2A inh	GLS inhibitor	GCN5L2 inh	VDR inh	PLK1 PBD block
CC(=O)CCN1CCOCC1	-2	0%	-5%	12%	-3%
O=C1c2ccccc2C(=O)c2c(O)ccc(O)c21	nt	nt	nt	45µM*	nt
CN(N=O)C(=O)N[C@@H]1[C@@H](O)[C@H](O)[C@@H](CO)O[C@@H]1O	-1	nt	nt	nt	nt
COCCCNC(=O)C(=O)NC1CCCCCC1	1	10%	0%	2%	-23%
O=S(=O)(c1ccccc1)C(/C=N\O)/C=C/c1ccccc1 (stereo unspecified)	5	-28%	-10%	-18%	3µM*
COCOc1ccc(OC)cc1C(=O)/C=C/c1ccc(OC)c(Br)c1	nt	nt	nt	40µM*	nt
COc1ccc(C(=O)Oc2ccc3c(-c4ccc(OC)cc4)cc(=O)oc3c2)cc1	nt	nt	nt	0%	nt
Cc1ccc(-n2nc3c(c2NC(=O)c2cccs2)CSC3)cc1	-14	24%	3.5µM*	9%	-7%
Cc1ccc(C=Nn2c(-c3n[nH]c4c3CCC4)n[nH]c2=S)o1	-1	nt	nt	nt	nt
O=C1c2ccccc2C(=O)C1c1ccc(Cl)cc1	-1	0%	-9%	-9%	1%
COc1cc(NC(=S)N2CCN(c3ccccn3)CC2)c(OC)cc1Cl	-4	7%	37%	?	24µM*
Cc1cccc(-n2c(O)c(C=Nc3ccccc3O)c3ccccc3c2=O)n1	2	-18%	-7%	-6%	12%
O=C1N=C(N2CCN(c3ccccc3)CC2)S/C1=C/c1cccs1	4	-16%	-3%	0%	0%
CC(=O)Nc1nonc1-c1nnc(SCc2ccccc2Cl)n1C	-1	3%	-16%	9%	nt
C[C@H](CO)N1C[C@H](C)[C@@H](CN(C)CC2CCCCC2)Oc2c(NC(=O)Cc3ccccc3)cccc2C1=O	-3	11%	-3%	?	19µM*
O=C(OCc1cn(Cc2ccc(F)cc2)nn1)N1CCOCC1	-1	nt	nt	nt	nt
CC1CCc2c(sc(NC(=S)NC(=O)c3ccccc3)c2C#N)C1 (stereo unspecified)	-1	-6%	2%	-6%	24µM*
COc1ccc(C(=O)OCCN2CCN(C3CN(Cc4cn(Cc5cccc(C)c5)nn4)S(=O)(=O)C3)CC2)cc1OC (stereo unspecified)	-10	nt	nt	nt	nt
CCOc1ccc(-c2cc(NC(=O)c3c(F)cccc3F)c(C(=O)O)s2)cc1	-1	6%	-15%	?	34µM*
CCN(CC)CCCNC(=O)CNC(=S)N(CCCN1CCOCC1)Cc1cccs1	-6	4%	1%	-3%	19µM*
COc1ccc(/C=C(/C(=O)c2ccc(Cl)cc2Cl)n2cncn2)cc1	-1	13%	?	56µM*	-22%
CC(C1CC2CCC1C2)n1c(-c2ccco2)n[nH]c1=S (stereo unspecified)	-3	11µM*	-18%	79µM*	30µM*
